Only a selection was taken, and hits are over-represented in it overall.
MITF inhib – inhibitors of MITF, primary screen, MITF inhibitor project, cell-based, luminescence. TRPM1 promoter luciferase, 24 h. inhibition, % (no concentration beside the values). actives 0.28% (n = 37,000). AID 2240, 2010; in the data active = inhibition above about 85%; inconclusive = no clear call, values can overlap the other calls; inactive = below about 68%;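 also: human melanocyte line stably carrying TRPM1 promoter luciferase reporter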
Hedgehog inh – Hedgehog pathway signaling inhibitors, primary screen, luminescence, Shh-LIGHT2 cells, Gli-luciferase | Shh-LIGHT2 Gli-luciferase reporter, 30 h | inhibition, % (test concentration not listed) | actives 2.1% (n = 22,000);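 active = mean inhibition across valid replicates above about 65%, limit read from the data; inconclusive = mean under the limit, yet half or more replicates past it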;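 also: pathway switched on by Shh-conditioned medium diluted 1 in 25 in low serum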
Hits are given with their value; n = inactive; u = inconclusive; x = not tested or not shown.

SMILES	MITF inhib	Hedgehog inh
N#C/C(=C\c1ccncc1)c1ccc(NC(N)=O)cc1	n	n
O=C(/C=C/c1ccc(O)c(O)c1)OCCc1ccccc1	n	76.9
Cc1ccc(S(=O)(=O)N(C)C[C@@H]2Oc3ccc(NC(=O)Nc4ccc(C(F)(F)F)cc4)cc3C(=O)N([C@H](C)CO)C[C@@H]2C)cc1	n	n
CCN(CC)C(=S)C(=O)Nc1cc(C(F)(F)F)cc(C(F)(F)F)c1	n	n
CCCC1O[C@@H]2C[C@H]3[C@@H]4CCC5=CC(=O)C=C[C@]5(C)[C@H]4[C@@H](O)C[C@]3(C)[C@]2(C(=O)CO)O1 (stereo partly drawn)	n	n
Cc1c(C#N)c(Sc2ccccc2Cl)nc2ccccc12	n	n
Cc1ccc(S(=O)(=O)N(C)C[C@@H]2Oc3c(NC(=O)NC4CCCCC4)cccc3C(=O)N([C@H](C)CO)C[C@@H]2C)cc1	n	106.6
C[C@H](CO)N1C[C@H](C)[C@H](CN(C)S(=O)(=O)c2ccc(Cl)cc2)Oc2c(NC(=O)c3ccc(-c4nccs4)cc3)cccc2C1=O	n	95
C[C@H]1CN([C@@H](C)CO)C(=O)c2cccc(NC(=O)C3CCCCC3)c2O[C@H]1CN(C)S(=O)(=O)c1ccc(Cl)cc1	n	98
C[C@@H]1CN([C@@H](C)CO)C(=O)c2cccc(NC(=O)C3CCCCC3)c2O[C@@H]1CN(C)S(=O)(=O)c1ccc(Cl)cc1	n	n
C[C@@H]1CN([C@H](C)CO)C(=O)c2cccc(NC(=O)Nc3ccc(F)cc3)c2O[C@H]1CN(C)S(=O)(=O)c1ccccc1	n	n
O=C1N(c2cccc(Cl)c2)C(=Nc2cccc(Cl)c2)SC12CC2	n	n
c1coc(CNc2ncnc3c2sc2nc(N4CCOCC4)c4c(c23)CCC4)c1	n	x
COC(=O)C1=C(C)NC(C)=C(C(=O)OCCCN2CCC(c3ccccc3)(c3ccccc3)CC2)C1c1cccc([N+](=O)[O-])c1 (stereo not drawn)	110	72
COc1cc(-c2c(C#N)c(SCC#N)nc(N)c2C(=O)OC(C)C)cc(OC)c1OC	n	n
C[C@H]1CN([C@@H](C)CO)C(=O)Cc2cc(NC(=O)Cc3cn(C)c4ccccc34)ccc2O[C@@H]1CN(C)C(=O)Nc1ccc(F)cc1	n	n
N=c1ncn(CC(O)CO)c2nc(Br)[nH]c12 (stereo not drawn)	n	n
Cc1ccc(S(=O)(=O)N(C)C[C@@H]2Oc3c(NC(=O)Nc4ccccc4)cccc3C(=O)N([C@@H](C)CO)C[C@H]2C)cc1	n	n
C[C@@H]1CN([C@H](C)CO)C(=O)c2cccc(NC(=O)Nc3ccc(F)cc3)c2O[C@H]1CN(C)S(=O)(=O)c1ccc(Cl)cc1	n	n
C[C@@H]1CN([C@H](C)CO)C(=O)c2cccc(NC(=O)C3CC3)c2O[C@H]1CN(C)S(=O)(=O)c1ccc(Cl)cc1	n	n
FC(F)(F)c1cc(-c2cn3ccccc3n2)cc(C(F)(F)F)c1	n	n
Cc1noc(C)c1S(=O)(=O)Nc1cccc2c1O[C@H](CN(C)S(=O)(=O)c1ccc(Cl)cc1)[C@H](C)CN([C@@H](C)CO)C2=O	n	n
OCCN1CCN(CC(O)COc2ccc3c(c2)CCC3)CC1 (stereo not drawn)	n	x
Cc1ccc(S(=O)(=O)N(C)C[C@H]2Oc3ccc(NC(=O)Nc4ccc(C(F)(F)F)cc4)cc3C(=O)N([C@@H](C)CO)C[C@H]2C)cc1	99.9	n
Cc1ccc(S(=O)(=O)N(C)C[C@@H]2Oc3c(NC(=O)Nc4ccc5c(c4)OCO5)cccc3C(=O)N([C@@H](C)CO)C[C@H]2C)cc1	n	n
SMILES	MITF inhib	Hedgehog inh
Cc1ccc(S(=O)(=O)N(C)C[C@H]2Oc3c(NC(=O)NC4CCCCC4)cccc3C(=O)N([C@@H](C)CO)C[C@H]2C)cc1	n	n
CN1CCCC(CC2c3ccccc3Sc3ccccc32)C1 (stereo not drawn)	n	n
C[C@H]1CN([C@@H](C)CO)C(=O)c2cc(NC(=O)Nc3ccc(C(F)(F)F)cc3)ccc2O[C@@H]1CN(C)C(=O)Nc1ccc(F)cc1	n	n
C[C@H](CO)N1C[C@H](C)[C@H](CN(C)S(=O)(=O)c2ccc(Cl)cc2)Oc2c(NC(=O)Nc3ccc4c(c3)OCO4)cccc2C1=O	n	110
COc1ccc(NC(=O)C2=C(C)NC(=S)NC2c2cccc([N+](=O)[O-])c2)c(OC)c1 (stereo not drawn)	n	x
Cc1cccc(C)c1NC(=O)CSc1nnnn1-c1ccc(I)cc1	n	x
CCOC(=O)c1cnc2c(OC)cccc2c1NC1CCCCC1	n	u
Cc1noc(C)c1S(=O)(=O)Nc1cccc2c1O[C@@H](CN(C)S(=O)(=O)c1ccc(Cl)cc1)[C@@H](C)CN([C@@H](C)CO)C2=O	n	106
O=C(O)c1cc2cccc(S(=O)(=O)N3CCCCCC3)c2cc1O	n	n
CC1(C)CC(=O)C=C(Sc2nc3ccccc3o2)C1	n	86.9
C[C@H]1CN([C@@H](C)CO)C(=O)c2cccc(NC(=O)Nc3ccc4c(c3)OCO4)c2O[C@H]1CN(C)S(=O)(=O)c1ccc(Cl)cc1	n	107
Cc1noc(C)c1S(=O)(=O)Nc1cccc2c1O[C@@H](CN(C)S(=O)(=O)c1ccccc1)[C@@H](C)CN([C@@H](C)CO)C2=O	n	n
N#C/C(=C\c1cc(Cl)cc(Cl)c1)c1cccnc1	n	73.4
CSc1ccc2c(c1)C(N1CCN(C)CC1)Cc1ccccc1S2 (stereo not drawn)	n	70.3
O=C1C(c2c(O)[nH]c3ccccc23)=Nc2ccccc21	n	n
COc1ccc(C)cc1S(=O)(=O)N(C)CC(=O)O	n	x
Cc1noc(C)c1S(=O)(=O)Nc1cccc2c1O[C@@H](CN(C)S(=O)(=O)c1ccc(Cl)cc1)[C@@H](C)CN([C@H](C)CO)C2=O	n	67
C[C@H](CO)N1C[C@H](C)[C@H](CN(C)S(=O)(=O)c2ccc(Cl)cc2)Oc2c(NC(=O)C3CCCCC3)cccc2C1=O	n	103
COC(=O)CC(O)(CCCC(C)(C)O)C(=O)O[C@@H]1C(OC)=C[C@]23CCCN2CCc2cc4c(cc2[C@@H]13)OCO4 (stereo partly drawn)	93.4	103.7
